According to the supplement of paper PMC10849652:
About 7,900 targets were measured; listed, in parts, are those with a hit and a random draw of the rest. About 0.6% of all pairs of compound and target were hits. Unmarked numbers belong to inactive results.

Tests used:
Assay in all cases: log2 fold change, soluble protein after heating vs DMSO (PISA); higher = thermal stabilisation; K562 cells, 10 uM, 30 min; active = over 0.2 and 3.5 SD of the protein, either way, in both replicates (recomputed)
[1] = compound: CC[C@@H]1C(=O)N(C)c2cnc(Nc3ccc(C(=O)NC4CCN(C)CC4)cc3OC)nc2N1C1CCCC1
Method in brief: (§1)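 Soluble protein was quantified by TMTpro 16plex LC-MS/MS after channel sums were equalised. It was obtained as the supernatant after 21,000xg for 90 min from pooled aliquots of K562 cells (2×10^6 cells/mL, 10 μM compound, 30 min) heated for 3 min across 48°C-58°C and extracted in PBS with 0.5% NP-40 at 4°C. Thermal stability values are relative to control samples and come from duplicates. They are given as log2 fold changes.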

volasertib = compound: CC[C@@H]1C(=O)N(C)c2cnc(Nc3ccc(C(=O)N[C@H]4CC[C@H](N5CCN(CC6CC6)CC5)CC4)cc3OC)nc2N1C(C)C [volasertib]
Method in brief: as §1

[2] = compound: CC[C@H](C)N1C=C(C2=C(C=C(C=C21)C3=CN=C(C=C3)N4CCNCC4)C(=O)NCC5=C(C=C(NC5=O)C)C)C
Method in brief: as §1

epoxomicin = compound: CC[C@H](C)[C@@H](C(=O)N[C@@H]([C@@H](C)O)C(=O)N[C@@H](CC(C)C)C(=O)[C@]1(CO1)C)NC(=O)[C@H]([C@@H](C)CC)N(C)C(=O)C [epoxomicin]
Method in brief: as §1

[3] = compound: CCn1c(C(=O)N(C2CC2)C2CC2)cc2c3c(ncn3C)c(Nc3cc(C)n(C)n3)nc21
Method in brief: as §1

[4] = compound: CCn1cc(-c2ccnc3[nH]c(-c4cccc(CN(C)C)c4)cc23)c(-c2ccc(NC(=O)N(C)C)cc2)n1
Method in brief: as §1

[5] = compound: CN(C)CC(=O)Nc1ccc2[nH]c(=O)c3ccccc3c2c1
Method in brief: as §1

rosiglitazone = compound: CN(CCOC1=CC=C(C=C1)C[C@H]2C(=O)NC(=O)S2)C3=CC=CC=N3 (racemic) [rosiglitazone]
Method in brief: as §1

[6] = compound: CN1C2=C(C3=C1C(=O)N(N=C3)CC4=CC(=CC=C4)N)SC(=C2)S(=O)C
Method in brief: as §1

[7] = compound: CN1CCC(CNc2ccc3ncc(-c4cccc(OC(F)(F)F)c4)n3n2)CC1
Method in brief: as §1

saracatinib = compound: CN1CCN(CCOc2cc(OC3CCOCC3)c3c(Nc4c(Cl)ccc5c4OCO5)ncnc3c2)CC1 [saracatinib]
Method in brief: as §1

sotrastaurin = compound: CN1CCN(c2nc(C3=C(c4c[nH]c5ccccc45)C(=O)NC3=O)c3ccccc3n2)CC1 [sotrastaurin]
Method in brief: as §1

alvocidib = compound: CN1CC[C@H](c2c(O)cc(O)c3c(=O)cc(-c4ccccc4Cl)oc23)[C@H](O)C1 [alvocidib]
Method in brief: as §1

Tubastatin A = compound: CN1CCc2c(c3ccccc3n2Cc2ccc(C(=O)NO)cc2)C1 [Tubastatin A]
Method in brief: as §1

[8] = compound: CNC(=O)C1=CC=CC=C1NC2=NC(=NC=C2Cl)NC3=C(C=C(C=C3)N4CCOCC4)OC
Method in brief: as §1

defactinib = compound: CNC(=O)c1ccc(Nc2ncc(C(F)(F)F)c(NCc3nccnc3N(C)S(C)(=O)=O)n2)cc1 [defactinib]
Method in brief: as §1

rucaparib = compound: CNCc1ccc(-c2[nH]c3cc(F)cc4c3c2CCNC4=O)cc1 [rucaparib]
Method in brief: as §1

[9] = compound: CNc1nc(-c2ccc3c(N)n[nH]c3c2)cc(N2C[C@@H](C(=O)NC3CCCCC3)CC[C@H]2C)n1
Method in brief: as §1

encorafenib = compound: COC(=O)N[C@@H](C)CNc1nccc(-c2cn(C(C)C)nc2-c2cc(Cl)cc(NS(C)(=O)=O)c2F)n1 [encorafenib]
Method in brief: as §1

[10] = compound: COC(=O)[C@H](CCSC)NC(=O)C1=C(C=C(C=C1)NC[C@H](CS)N)C2=CC=CC=C2
Method in brief: as §1

Sequence of UniProt Q96A65 (Q96A65 whole entry, looked up): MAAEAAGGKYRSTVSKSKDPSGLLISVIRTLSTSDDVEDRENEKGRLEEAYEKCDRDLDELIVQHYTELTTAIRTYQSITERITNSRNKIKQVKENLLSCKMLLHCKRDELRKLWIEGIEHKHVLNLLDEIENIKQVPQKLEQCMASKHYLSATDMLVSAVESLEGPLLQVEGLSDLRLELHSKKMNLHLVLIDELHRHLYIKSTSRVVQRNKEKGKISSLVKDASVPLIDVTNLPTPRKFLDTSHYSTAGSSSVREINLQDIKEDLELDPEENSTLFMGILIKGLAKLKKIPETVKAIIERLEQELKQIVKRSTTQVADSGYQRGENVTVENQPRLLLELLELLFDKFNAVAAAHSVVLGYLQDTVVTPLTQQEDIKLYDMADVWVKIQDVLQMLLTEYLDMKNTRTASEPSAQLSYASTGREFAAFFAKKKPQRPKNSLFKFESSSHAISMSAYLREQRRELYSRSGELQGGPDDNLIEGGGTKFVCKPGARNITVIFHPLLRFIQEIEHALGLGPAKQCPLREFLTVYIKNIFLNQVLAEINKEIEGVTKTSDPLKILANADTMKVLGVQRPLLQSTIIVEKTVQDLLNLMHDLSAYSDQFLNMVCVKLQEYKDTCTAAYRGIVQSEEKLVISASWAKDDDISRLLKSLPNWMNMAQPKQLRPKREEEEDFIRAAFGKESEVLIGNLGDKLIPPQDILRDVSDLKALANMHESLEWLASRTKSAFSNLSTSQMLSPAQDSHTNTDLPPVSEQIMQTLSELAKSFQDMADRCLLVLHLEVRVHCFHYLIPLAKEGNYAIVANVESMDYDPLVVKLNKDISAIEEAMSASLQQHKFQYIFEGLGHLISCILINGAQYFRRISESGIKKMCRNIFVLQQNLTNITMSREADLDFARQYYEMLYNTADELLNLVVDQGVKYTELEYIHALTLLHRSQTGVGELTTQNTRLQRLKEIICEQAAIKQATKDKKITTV
Sequence of UniProt Q8N5C7 (Q8N5C7 whole entry, looked up): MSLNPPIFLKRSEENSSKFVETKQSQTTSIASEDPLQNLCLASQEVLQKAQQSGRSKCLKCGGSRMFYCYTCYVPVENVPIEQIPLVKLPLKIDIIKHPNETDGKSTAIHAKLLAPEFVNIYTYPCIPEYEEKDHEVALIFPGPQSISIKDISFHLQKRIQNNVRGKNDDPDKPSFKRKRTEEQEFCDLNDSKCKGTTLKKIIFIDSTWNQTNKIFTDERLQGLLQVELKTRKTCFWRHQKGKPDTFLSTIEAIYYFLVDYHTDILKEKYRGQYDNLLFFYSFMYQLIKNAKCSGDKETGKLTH
Sequence of UniProt O75911 (O75911 whole entry, looked up): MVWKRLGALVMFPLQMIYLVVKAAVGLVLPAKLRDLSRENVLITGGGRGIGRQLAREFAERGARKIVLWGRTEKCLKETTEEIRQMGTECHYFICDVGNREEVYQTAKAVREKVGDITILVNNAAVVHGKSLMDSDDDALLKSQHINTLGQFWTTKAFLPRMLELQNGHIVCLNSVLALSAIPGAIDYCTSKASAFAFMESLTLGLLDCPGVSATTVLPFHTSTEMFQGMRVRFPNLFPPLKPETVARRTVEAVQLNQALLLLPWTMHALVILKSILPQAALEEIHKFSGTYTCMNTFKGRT
Sequence of UniProt Q16254 (Q16254 whole entry, looked up): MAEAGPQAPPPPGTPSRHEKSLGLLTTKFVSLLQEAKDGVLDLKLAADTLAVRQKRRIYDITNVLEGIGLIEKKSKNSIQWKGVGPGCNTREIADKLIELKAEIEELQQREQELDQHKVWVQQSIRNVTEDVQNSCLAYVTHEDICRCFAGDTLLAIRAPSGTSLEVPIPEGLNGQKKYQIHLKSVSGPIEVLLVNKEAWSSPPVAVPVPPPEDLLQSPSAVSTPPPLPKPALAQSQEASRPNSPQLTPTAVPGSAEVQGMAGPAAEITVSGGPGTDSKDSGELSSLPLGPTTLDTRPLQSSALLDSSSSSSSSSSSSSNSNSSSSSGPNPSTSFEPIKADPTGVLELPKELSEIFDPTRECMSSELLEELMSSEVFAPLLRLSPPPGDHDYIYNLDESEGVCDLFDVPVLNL
Sequence of UniProt Q96F86 (Q96F86 whole entry, looked up): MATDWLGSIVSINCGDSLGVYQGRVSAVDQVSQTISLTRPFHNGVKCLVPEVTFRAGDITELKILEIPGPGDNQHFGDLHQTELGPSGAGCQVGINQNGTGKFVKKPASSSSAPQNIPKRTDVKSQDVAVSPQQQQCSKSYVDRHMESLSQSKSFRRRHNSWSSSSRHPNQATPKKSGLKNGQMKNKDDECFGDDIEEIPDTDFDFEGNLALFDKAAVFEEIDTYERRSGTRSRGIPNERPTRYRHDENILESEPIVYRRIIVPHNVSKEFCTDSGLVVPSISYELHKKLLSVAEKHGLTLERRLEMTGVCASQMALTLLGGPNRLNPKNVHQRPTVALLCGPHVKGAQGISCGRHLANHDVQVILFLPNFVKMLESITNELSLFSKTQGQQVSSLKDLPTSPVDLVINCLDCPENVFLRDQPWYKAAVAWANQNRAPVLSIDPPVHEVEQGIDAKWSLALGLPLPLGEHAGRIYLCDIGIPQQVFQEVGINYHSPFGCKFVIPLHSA
Sequence of UniProt P17844 (P17844 whole entry, looked up): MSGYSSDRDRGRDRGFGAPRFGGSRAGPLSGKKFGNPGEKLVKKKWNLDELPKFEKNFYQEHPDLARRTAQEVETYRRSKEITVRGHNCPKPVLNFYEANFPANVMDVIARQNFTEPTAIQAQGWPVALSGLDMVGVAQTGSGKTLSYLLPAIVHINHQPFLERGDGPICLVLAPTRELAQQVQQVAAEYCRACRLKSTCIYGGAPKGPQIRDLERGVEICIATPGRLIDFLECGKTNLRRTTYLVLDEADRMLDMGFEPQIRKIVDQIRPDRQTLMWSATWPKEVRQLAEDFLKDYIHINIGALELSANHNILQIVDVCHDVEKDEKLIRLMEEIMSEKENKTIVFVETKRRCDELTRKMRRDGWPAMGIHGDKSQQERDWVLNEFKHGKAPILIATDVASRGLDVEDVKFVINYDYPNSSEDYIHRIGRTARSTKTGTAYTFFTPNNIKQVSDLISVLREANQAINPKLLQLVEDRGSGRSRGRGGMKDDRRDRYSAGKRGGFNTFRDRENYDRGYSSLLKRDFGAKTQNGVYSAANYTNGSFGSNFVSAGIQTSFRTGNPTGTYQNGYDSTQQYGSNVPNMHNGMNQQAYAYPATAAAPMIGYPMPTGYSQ
Sequence of UniProt O75822 (O75822 whole entry, looked up): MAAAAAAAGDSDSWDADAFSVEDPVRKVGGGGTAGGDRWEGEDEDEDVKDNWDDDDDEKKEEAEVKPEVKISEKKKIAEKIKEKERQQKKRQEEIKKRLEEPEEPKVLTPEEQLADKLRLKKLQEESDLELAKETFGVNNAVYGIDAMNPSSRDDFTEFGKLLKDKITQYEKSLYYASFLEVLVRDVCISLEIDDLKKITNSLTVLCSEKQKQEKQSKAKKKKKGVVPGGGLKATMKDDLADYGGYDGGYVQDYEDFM
Sequence of UniProt O00471 (O00471 whole entry, looked up): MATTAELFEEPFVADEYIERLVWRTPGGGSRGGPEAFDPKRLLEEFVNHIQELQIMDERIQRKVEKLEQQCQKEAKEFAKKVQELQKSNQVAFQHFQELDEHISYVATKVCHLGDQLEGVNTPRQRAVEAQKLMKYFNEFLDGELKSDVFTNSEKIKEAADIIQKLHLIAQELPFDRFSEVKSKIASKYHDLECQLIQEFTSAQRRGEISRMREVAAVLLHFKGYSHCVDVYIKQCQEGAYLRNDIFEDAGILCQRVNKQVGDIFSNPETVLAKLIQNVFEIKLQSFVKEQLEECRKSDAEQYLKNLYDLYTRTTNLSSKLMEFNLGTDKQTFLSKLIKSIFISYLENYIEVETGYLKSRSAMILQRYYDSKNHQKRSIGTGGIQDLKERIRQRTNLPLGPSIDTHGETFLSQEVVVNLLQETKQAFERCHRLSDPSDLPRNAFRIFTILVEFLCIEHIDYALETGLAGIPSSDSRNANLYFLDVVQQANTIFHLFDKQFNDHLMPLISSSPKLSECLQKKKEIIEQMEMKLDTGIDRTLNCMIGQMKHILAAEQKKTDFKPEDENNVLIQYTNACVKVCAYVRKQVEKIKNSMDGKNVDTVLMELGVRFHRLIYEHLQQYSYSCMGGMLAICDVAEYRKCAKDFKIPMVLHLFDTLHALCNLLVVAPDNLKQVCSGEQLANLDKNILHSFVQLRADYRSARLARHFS
Sequence of UniProt P25685 (P25685 whole entry, looked up): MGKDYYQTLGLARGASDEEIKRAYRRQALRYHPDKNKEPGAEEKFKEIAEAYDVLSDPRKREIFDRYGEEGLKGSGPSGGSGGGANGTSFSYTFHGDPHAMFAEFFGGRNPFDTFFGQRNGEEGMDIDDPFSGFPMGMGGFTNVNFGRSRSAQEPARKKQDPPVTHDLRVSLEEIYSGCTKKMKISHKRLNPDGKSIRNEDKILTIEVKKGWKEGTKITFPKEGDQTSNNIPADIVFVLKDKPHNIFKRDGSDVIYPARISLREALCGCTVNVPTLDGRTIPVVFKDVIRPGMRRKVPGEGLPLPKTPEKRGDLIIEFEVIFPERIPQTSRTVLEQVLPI
Sequence of UniProt Q9UBM7 (Q9UBM7 whole entry, looked up): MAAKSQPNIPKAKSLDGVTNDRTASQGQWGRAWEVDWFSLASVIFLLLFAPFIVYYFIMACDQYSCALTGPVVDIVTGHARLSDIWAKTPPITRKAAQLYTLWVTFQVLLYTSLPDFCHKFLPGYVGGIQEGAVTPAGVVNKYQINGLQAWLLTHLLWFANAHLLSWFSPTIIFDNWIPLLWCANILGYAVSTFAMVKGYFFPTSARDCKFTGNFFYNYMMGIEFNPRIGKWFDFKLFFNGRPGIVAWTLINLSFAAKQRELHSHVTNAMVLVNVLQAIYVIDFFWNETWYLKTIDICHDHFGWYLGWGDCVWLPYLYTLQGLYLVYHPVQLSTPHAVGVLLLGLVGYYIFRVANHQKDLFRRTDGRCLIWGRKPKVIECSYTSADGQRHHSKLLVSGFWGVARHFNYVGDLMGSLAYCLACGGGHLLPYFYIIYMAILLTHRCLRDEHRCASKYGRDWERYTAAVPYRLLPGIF

Row | Target | log2 fold change [1] | log2 fold change (volasertib) | log2 fold change [2] | log2 fold change (epoxomicin) | log2 fold change [3] | log2 fold change [4] | log2 fold change [5] | log2 fold change (rosiglitazone) | log2 fold change [6] | log2 fold change [7] | log2 fold change (saracatinib) | log2 fold change (sotrastaurin) | log2 fold change (alvocidib) | log2 fold change (Tubastatin A) | log2 fold change [8] | log2 fold change (defactinib) | log2 fold change (rucaparib) | log2 fold change [9] | log2 fold change (encorafenib) | log2 fold change [10]
1 | DHX36 (UniProt Q9H2U1) | 0.11 | 0.059 | 0.002 | -0.032 | -0.009 | 0.032 | -0.032 | -0.015 | 0.086 | -0.027 | -0.014 | 0.021 | 0.122 | 0.048 | -0.041 | 0.171 | 0.187 | 0.03 | 0.095 | 0.011
2 | DTWD1 (UniProt Q8N5C7) | -0.081 | -0.196 | -0.07 | -0.054 | 0.018 | -0.033 | 0.036 | 0.057 | -0.046 | 0.089 | 0.007 | -0.02 | -0.122 | -0.014 | 0.007 | -0.03 | 0.011 | 0.152 | 0.051 | -0.143
3 | CWC27 (UniProt Q6UX04) | -0.103 | -0.421 (active) | 0.086 | 0.094 | -0.089 | 0.117 | 0.066 | 0.143 | -0.011 | -0.091 | 0.01 | -0.093 | 0.011 | 0.012 | 0.022 | -0.139 | -0.001 | -0.064 | 0.068 | -0.04
4 | DPYSL2 (UniProt Q16555) | 0.055 | -0.037 | 0.014 | 0.129 | -0.071 | -0.073 | 0.11 | 0.039 | -0.058 | -0.067 | 0.127 | 0.062 | -0.089 | -0.003 | -0.066 | 0.02 | 0.015 | -0.032 | -0.054 | -0.009
5 | EDC3 (UniProt Q96F86) | -0.006 | -0.192 | 0.057 | 0.003 | -0.03 | -0.031 | 0.058 | 0.067 | 0.094 | -0.251 | -0.041 | -0.304 | -0.021 | 0.053 | -0.021 | -0.04 | 0.015 | -0.237 | 0.048 | 0.005
6 | ETNK1 (UniProt Q9HBU6) | 0.021 | -0.24 | 0.021 | 0.157 | -0.03 | 0.059 | 0.121 | 0 | -0.14 | 0.041 | -0.037 | -0.045 | -0.028 | 0.092 | 0.053 | -0.001 | 0.295 (active) | -0.039 | -0.007 | -0.027
7 | EIF3J (UniProt O75822) | -0.061 | 0.005 | 0.011 | 0.055 | 0 | 0.001 | -0.008 | 0.019 | -0.061 | 0.226 | -0.042 | -0.028 | 0.006 | -0.005 | 0.019 | 0.019 | -0.072 | -0.037 | -0.008 | -0.029
8 | EXOC5 (UniProt O00471) | -0.236 | -0.596 (active) | 0.093 | 0.041 | -0.046 | 0.022 | 0.066 | 0.044 | 0.054 | -0.215 | -0.043 | -0.209 | -0.008 | 0.015 | 0.042 | -0.064 | 0.091 | -0.06 | 0.083 | -0.071
9 | DNAJB1 (UniProt P25685) | 0.011 | -0.222 (active) | 0.064 | -0.041 | -0.022 | -0.026 | -0.01 | 0.02 | -0.064 | -0.042 | -0.003 | -0.03 | -0.094 | -0.001 | -0.011 | -0.05 | -0.025 | -0.033 | -0.009 | -0.017
10 | EXOC4 (UniProt Q96A65) | -0.145 | -0.606 (active) | 0.095 | 0.005 | -0.129 | 0.021 | 0.061 | 0.021 | 0.103 | -0.243 | -0.013 | -0.224 | -0.131 | 0.058 | -0.04 | -0.049 | 0.183 | 0.015 | 0.14 | 0.01
11 | DHCR7 (UniProt Q9UBM7) | 0.409 | 1.68 (active) | 0.054 | 0.154 | -0.044 | 0.522 (active) | 0.085 | 0.032 | -0.055 | 0.203 | 0.412 | -0.033 | -0.042 | 0.087 | -0.181 | -0.01 | 0.143 | 0.087 | 0.084 | -0.048
12 | DBR1 (UniProt Q9UK59) | 0.037 | 0 | 0.008 | -0.018 | -0.017 | 0.015 | -0.019 | -0.002 | -0.034 | 0.015 | 0.048 | 0.019 | -0.002 | -0.012 | -0.033 | -0.012 | -0.007 | -0.004 | -0.012 | -0.011
13 | DDX5 (UniProt P17844) | -0.426 (active) | -0.589 (active) | 0.103 | 0.149 | -0.115 | -0.083 | 0.101 | 0.066 | 0.018 | 0.019 | -0.055 | -0.206 | -0.07 | 0.041 | 0.025 | -0.206 | -0.075 | -0.021 | 0.14 | -0.085
14 | DHRS3 (UniProt O75911) | 0.134 | 0.02 | 0.02 | -0.002 | 0.001 | 0.001 | -0.054 | -0.013 | -0.062 | 0.056 | -0.022 | -0.008 | 0.001 | -0.042 | 0.044 | 0.077 | -0.04 | -0.016 | 0.004 | 0.027
15 | FADS1, A0A0A0MR51 | 0.022 | -0.148 | 0.036 | 0.024 | 0.002 | -0.002 | -0.007 | 0.017 | -0.119 | -0.041 | 0.013 | -0.061 | -0.086 | 0.15 | 0.112 | -0.022 | 0.005 | 0.027 | 0.004 | 0
16 | E2F4 (UniProt Q16254) | -0.057 | -0.139 | 0.036 | -0.008 | -0.017 | -0.025 | -0.024 | 0.056 | 0.009 | -0.245 (active) | -0.012 | -0.056 | -0.134 | 0.028 | -0.045 | -0.122 | -0.025 | -0.02 | -0.002 | -0.042
